Data as given in paper PMC5700166.
Where a chain is given by its changes, count along the chain named.

Key:
Assay in all cases: protein-binding microarray (PBM); PBM: ~300 nM protein, 6 mM HEPES pH 7.8, 80 mM KCl, 0.5 mM EDTA, 0.5 mM EGTA, 6% glycerol, 35 ng/ul poly-dIdC, 1% milk, 1 h, room temperature; Ap Aiptasia and Nv Nematostella (sea anemones) / Co Capsaspora / Aq Amphimedon (sponge) / Dm Drosophila / Hu human; RHD is the Rel homology domain; high values mean tight binding
Settings in all cases: dsDNA, one strand shown
GST-Ap-NF-kB RHD = target: T1, GST-Ap-NF-kB RHD (Exaiptasia pallida (Aiptasia), UniProt A0A913YAJ5 2-422)
T1 sequence: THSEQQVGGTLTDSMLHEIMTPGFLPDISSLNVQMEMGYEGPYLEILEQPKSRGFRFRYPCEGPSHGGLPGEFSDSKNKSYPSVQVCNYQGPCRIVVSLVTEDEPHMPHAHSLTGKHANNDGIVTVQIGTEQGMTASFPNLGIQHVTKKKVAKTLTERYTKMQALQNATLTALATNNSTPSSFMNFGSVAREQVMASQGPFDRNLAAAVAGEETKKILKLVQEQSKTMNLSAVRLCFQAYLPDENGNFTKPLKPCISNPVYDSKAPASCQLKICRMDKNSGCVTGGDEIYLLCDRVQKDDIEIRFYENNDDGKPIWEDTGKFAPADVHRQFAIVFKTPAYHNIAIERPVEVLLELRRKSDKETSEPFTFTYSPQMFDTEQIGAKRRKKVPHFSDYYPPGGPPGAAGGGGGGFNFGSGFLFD

[1] = target: T2, GST-Nv-NF-kB (Cys allele) (Nematostella vectensis, UniProt E5G601 2-411)
T2 sequence: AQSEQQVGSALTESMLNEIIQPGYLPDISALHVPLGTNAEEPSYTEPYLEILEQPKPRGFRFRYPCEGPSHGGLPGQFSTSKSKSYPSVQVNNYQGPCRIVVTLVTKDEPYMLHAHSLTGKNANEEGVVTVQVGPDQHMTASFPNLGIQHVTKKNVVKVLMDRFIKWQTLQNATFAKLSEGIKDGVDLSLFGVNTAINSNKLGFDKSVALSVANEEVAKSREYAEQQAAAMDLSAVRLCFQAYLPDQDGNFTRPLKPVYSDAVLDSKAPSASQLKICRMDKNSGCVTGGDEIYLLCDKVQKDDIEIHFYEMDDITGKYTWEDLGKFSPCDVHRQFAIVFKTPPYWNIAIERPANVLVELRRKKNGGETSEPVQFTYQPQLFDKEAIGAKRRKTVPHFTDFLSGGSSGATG

[2] = target: T3, GST-Nv-NF-kB (Ser allele) (Nematostella vectensis, UniProt A7UNT2 2-411)
T3 sequence: T2 sequence with Q21R, C66S, S207N, E215Q, V217A, E225K, A268E, D399E

GST-Co-NF-kB = target: T4, GST-Co-NF-kB (Capsaspora owczarzaki, UniProt F1ARL5 200-546)
T4 sequence: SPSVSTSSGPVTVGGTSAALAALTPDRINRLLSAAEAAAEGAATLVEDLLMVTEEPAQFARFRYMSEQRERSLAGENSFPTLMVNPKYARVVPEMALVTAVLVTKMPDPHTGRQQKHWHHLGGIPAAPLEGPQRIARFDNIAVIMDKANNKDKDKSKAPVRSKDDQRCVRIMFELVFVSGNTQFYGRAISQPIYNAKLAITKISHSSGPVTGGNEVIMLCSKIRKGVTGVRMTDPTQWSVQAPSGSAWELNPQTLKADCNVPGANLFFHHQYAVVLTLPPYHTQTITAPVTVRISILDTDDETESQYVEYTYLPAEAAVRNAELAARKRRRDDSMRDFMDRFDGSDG

GST-Dm-Relish = target: T5, GST-Dm-Relish (Drosophila melanogaster, UniProt Q94527 99-473)
T5 sequence: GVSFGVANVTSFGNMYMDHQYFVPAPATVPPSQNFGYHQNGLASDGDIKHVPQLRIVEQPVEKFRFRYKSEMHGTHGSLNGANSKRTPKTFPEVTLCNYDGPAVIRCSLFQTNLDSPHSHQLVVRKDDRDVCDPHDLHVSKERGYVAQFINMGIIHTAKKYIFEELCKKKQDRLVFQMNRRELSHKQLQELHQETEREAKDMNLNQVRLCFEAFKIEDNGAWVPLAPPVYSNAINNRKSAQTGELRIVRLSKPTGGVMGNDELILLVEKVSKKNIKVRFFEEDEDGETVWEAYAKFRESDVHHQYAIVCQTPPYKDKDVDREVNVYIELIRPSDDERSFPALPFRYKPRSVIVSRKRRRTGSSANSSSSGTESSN

GST-Aq-NF-kB = target: T6, GST-Aq-NF-kB (Amphimedon queenslandica, UniProt A9Y5G7 2-389)
T6 sequence: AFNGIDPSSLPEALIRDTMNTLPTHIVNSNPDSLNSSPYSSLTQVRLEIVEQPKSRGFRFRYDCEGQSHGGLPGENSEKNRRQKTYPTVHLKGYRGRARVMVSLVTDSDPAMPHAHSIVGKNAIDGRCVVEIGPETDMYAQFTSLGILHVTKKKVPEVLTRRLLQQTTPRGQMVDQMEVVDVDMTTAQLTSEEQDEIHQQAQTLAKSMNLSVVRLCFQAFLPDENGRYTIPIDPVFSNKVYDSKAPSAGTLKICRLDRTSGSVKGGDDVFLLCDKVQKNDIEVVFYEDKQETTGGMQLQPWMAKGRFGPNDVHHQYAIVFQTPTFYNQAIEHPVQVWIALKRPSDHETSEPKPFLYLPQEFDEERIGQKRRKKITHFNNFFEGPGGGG

GST-Hu-p50 = GST-Hu-p50 (Homo sapiens, UniProt P19838 7-356)
Sequence of GST-Hu-p50 (P19838 7-356): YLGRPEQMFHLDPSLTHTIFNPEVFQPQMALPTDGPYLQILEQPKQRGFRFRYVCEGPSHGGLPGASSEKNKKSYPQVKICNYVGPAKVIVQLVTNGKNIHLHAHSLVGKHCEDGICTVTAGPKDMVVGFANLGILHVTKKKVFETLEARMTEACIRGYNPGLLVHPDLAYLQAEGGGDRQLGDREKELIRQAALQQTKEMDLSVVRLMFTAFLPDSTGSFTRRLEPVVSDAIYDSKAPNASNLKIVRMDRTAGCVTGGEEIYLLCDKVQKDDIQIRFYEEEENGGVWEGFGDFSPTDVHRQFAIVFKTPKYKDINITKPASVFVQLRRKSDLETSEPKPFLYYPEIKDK

Sequence	binding signal (GST-Ap-NF-kB RHD) [z-score]	binding signal [1] [z-score]	binding signal [2] [z-score]	binding signal (GST-Co-NF-kB) [z-score]	binding signal (GST-Dm-Relish) [z-score]	binding signal (GST-Aq-NF-kB) [z-score]	binding signal (GST-Hu-p50) [z-score]
CCGATTAACATCAATTATCCCCCTGATGTTAATCGGGTCTTGATTCGCTTGACGCTGCTG	6.74	5.48	6.6	7.87	4.31	5.15	5.52
CCGATTAACATCAAGGATTCCCCTGATGTTAATCGGGTCTTGATTCGCTTGACGCTGCTG	9.7	10.5	10	6.56	9.55	7.75	6.89
CCGATTAACATCAGGGGAACAACTGATGTTAATCGGGTCTTGATTCGCTTGACGCTGCTG	5.15	4.83	5.57	5.75	8.64	5.43	3.48
CCGATTAACATCAAATGTCCCCCTGATGTTAATCGGGTCTTGATTCGCTTGACGCTGCTG	6.37	5.25	5.66	7.6	5.11	5.64	4.71
CCGATTAACATCAAAATATCCCCTGATGTTAATCGGGTCTTGATTCGCTTGACGCTGCTG	8.8	9.37	11	5.38	8.53	7.25	7.09
CCGATTAACATCAATTTTCCCCGTGATGTTAATCGGGTCTTGATTCGCTTGACGCTGCTG	6.99	8.12	10.2	11	4.87	6.2	5.95
CCGATTAACATCAGGAAACTCCCTGATGTTAATCGGGTCTTGATTCGCTTGACGCTGCTG	5.65	7.91	4.86	1.88	5.39	9.07	5.86
CCGATTAACATCAATCTTCCCCCTGATGTTAATCGGGTCTTGATTCGCTTGACGCTGCTG	5.77	6.99	7.73	9.37	4.07	6.23	6.3
CCGATTAACATCAGGGAAGACCCTGATGTTAATCGGGTCTTGATTCGCTTGACGCTGCTG	4.49	5.72	3.5	1.33	7.97	7.06	3.16
CCGATTAACATCAACATTACCCCTGATGTTAATCGGGTCTTGATTCGCTTGACGCTGCTG	2.39	2.88	3.43	4.07	1.42	2.86	3.24
CCGATTAACATCAGGGGATTACATGATGTTAATCGGGTCTTGATTCGCTTGACGCTGCTG	6.52	6.73	8.01	3.12	8	5.64	5.79
CCGATTAACATCAGGGGAAAGACTGATGTTAATCGGGTCTTGATTCGCTTGACGCTGCTG	4.98	6.57	7.06	4.97	6.16	5.51	4.9
CCGATTAACATCAGGGAGGGAAATGATGTTAATCGGGTCTTGATTCGCTTGACGCTGCTG	2.6	4.76	3.78	3.79	1.23	3.72	2.8
CCGATTAACATCAGGGGAAATAATGATGTTAATCGGGTCTTGATTCGCTTGACGCTGCTG	6.88	8.65	11.6	9	5.53	5.68	6.58
CCGATTAACATCAGATTTTCCCCTGATGTTAATCGGGTCTTGATTCGCTTGACGCTGCTG	8	8.78	11	9.39	4.94	7.27	6.35
CCGATTAACATCACGGTATTCCCTGATGTTAATCGGGTCTTGATTCGCTTGACGCTGCTG	4.35	3.63	3.91	3.34	6.53	6	1.52
CCGATTAACATCAAGGGGGAAATTGATGTTAATCGGGTCTTGATTCGCTTGACGCTGCTG	7.69	8.6	10.5	8.86	5.87	7.06	7.51
CCGATTAACATCAGGGAATTTACTGATGTTAATCGGGTCTTGATTCGCTTGACGCTGCTG	4.29	6.69	6.33	3.89	6.87	6.82	5.14
CCGATTAACATCAGGGGGAAATATGATGTTAATCGGGTCTTGATTCGCTTGACGCTGCTG	7.3	8.58	10.6	11.1	4.77	6.38	7.38
